Most compounds without a hit are left out; they make up all but 17% or so of the library.
ATXN2 expr inh = inhibitors of ATXN2 expression. HEK-293 ATXN2-luciferase reporter, luminescence, 24 h. Potency, µM (top dose mostly 57 µM), for inactives: top-dose activity change, negative = inhibition, hits mostly inhibitors. 0.72% of 360,000 active. AID 1745845; further: on the % scale 0 is the no-effect control and ±100 the full control effect; nearly all actives have a fitted effect of over 55% in size
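qHTS (up to 57 uM final) was run with 24 h compound exposure of reporter cells at 37 °C. Each well was multiplexed: SteadyGlo luminescence measured ATXN2-luciferase expression after a fluorogenic Gly-Phe-AFC viability readout (25 uM final).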
DT40 TDP1 no CPT = qHTS for Inhibitors of human tyrosyl-DNA phosphodiesterase 1 (TDP1): qHTS in cells in absence of CPT; AID 686978, 2013; DT40 Tdp1-/- hTDP1 cells, no CPT, ATP luminescence, 48 h; 15% of 420,000 active; Potency, µM (top dose mostly 46.2 µM), for the others: top-dose activity change, negative = growth inhibition, most hits filed as inhibitors; further: on the % scale 0 is the no-effect control and ±100 the full control effect; nearly all actives have a fitted effect of over 55% in size
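Readout: luminescence from CellTiter-Glo after 30 min in the dark at RT. Cells: DT40 Tdp1-/- with stable hTDP1, 400/well. Exposure: compounds alone, ≥48 hr, 37 °C.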
ATXN viability = cell viability loss in ATXN counter-screen; AID 651635; Potency, µM (highest dose often 56.7 µM), actives largely listed as cytotoxic; S2 cells (HEK-293 line with an ATXN2-luciferase reporter) viability, CellTiter-Fluor protease fluorescence, 24 h; 0.49% of 400,000 active; further: nearly all actives have a fitted effect of over 40% in size
HepG2 tox = HepG2 cytotoxicity, counter-screen for TGF-b inhibitors; HepG2 CAGA-GFP viability, ATP luminescence, 18 h; Potency, µM (highest dose often 46.1 µM), for the others: at the highest dose activity change, negative = cytotoxicity, most hits filed as cytotoxic; 0.76% of 410,000 active; AID 588856
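CellTiter-Glo luminescence gave cytotoxicity after 18 hours at 37 degrees C. The cells were HepG2 CAGA-GFP in 1% FBS DMEM, stimulated with 500 pg/mL TGF-beta after compound addition. %Activity was normalised to no-cell wells (complete cell-killing) and DMSO (no toxicity), and curves were fitted and classified.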
TDP1 cell CPT = DT40-hTDP1 cell growth loss with CPT; chicken DT40 Tdp1-/-;hTDP1 cells + 20 nM CPT, ATP luminescence, 48 h; 12% of 420,000 active; AID 686979; Potency, µM (titrated, usually from 46.2 µM), for inactives: at the top dose activity change, negative = growth inhibition, hits mostly inhibitors; further: on the % scale 0 is the no-effect control and ±100 the full control effect; nearly all actives have a fitted effect of over 55% in size
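Chicken DT40 Tdp1-/- cells complemented with human TDP1, 400 cells/well, exposed to compounds plus 20 nM camptothecin for at least 48 h at 37 C; viability read as ATP content by CellTiter-Glo luminescence.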
TGFb SMAD3 inh = blocks TGF-b signaling; HepG2 CAGA-GFP TGF-b/SMAD3 reporter, GFP fluorescence, 18 h; TGF-beta stimulated, 500 pg/mL final; Potency, µM (top dose mostly 46.1 µM), inactives show at the top dose activity, negative = inhibition, most hits filed as inhibitors; 1.2% of 410,000 active; AID 588855; further: on the % scale 0 is the no-effect control and ±100 the full control effect; nearly all actives have a fitted effect of over 65% in size
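HEPG2 CAGA-GFP cells (1000/well, DMEM with 1% FBS) were pre-incubated 2 h at 37 degrees C, given compound by pin tool, then stimulated with TGF-beta at 500 pg/mL final for 18 h before per-cell GFP fluorescence imaging.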
The depositor's hits bear a star; i = inactive; ? = inconclusive; · = no result given; [ ] = remark or other dose. The call rests on the fitted dose curve; in most records, active means well fitted curve in the direction sought with a large enough effect; inconclusive means small, poorly fitted or top-dose-only effect, or another doubt; inactive means no such curve, though single readings can be large; an effect the other way counts as inactive or inconclusive. Potency means the concentration at half of the fitted maximal effect.

SMILES	ATXN2 expr inh	DT40 TDP1 no CPT	ATXN viability	HepG2 tox	TDP1 cell CPT	TGFb SMAD3 inh
COc1ccc(C(=O)N2CCN(c3ncccn3)CC2)cc1	-11%	1%	i	-9%	-5%	4%
CN(Cc1cnn(C)c1)Cc1nc(C(c2ccccc2)c2ccccc2)no1	-5%	-11%	i	-16%	?	-8%
C[C@H]1CN([C@@H](C)CO)C(=O)c2cccc(NC(=O)C3CC3)c2O[C@H]1CN(C)Cc1ccc(C(F)(F)F)cc1	-20%	?	i	1%	-28%	5%
Cc1ccc(F)c(NC=C2C(=O)OC(C)(C)OC2=O)c1	-12%	3%	i	-3%	0%	-18%
C[C@H]1O[C@@H](n2cc(F)c(=O)[nH]c2=O)[C@H](O)[C@@H]1O	3%	?	i	-1%	?	24%
COc1ccc(C(=O)Nc2cccc(C(=O)OCc3cc(=O)n4nc(C5CC5)sc4n3)c2)cc1	-8%	?	?	-32%	?	-3%
Cc1ccc2c(c1)/C(=C/c1ccccc1)C(=O)N2	0%	?	i	-28%	-12%	?
CCc1ccc(Cn2c(CNS(=O)(=O)c3ccc([N+](=O)[O-])cc3)nc3cccnc32)cc1	·	?	·	-39%	?	?
COc1cc(S(=O)(=O)Nc2ccc(C)cc2)ccc1N=Cc1c(C)[nH]n(-c2ccccc2)c1=O	1%	?	i	-25%	9.2µM*	-4%
COc1ccc(Nc2ncnc3c2cnn3-c2ccccc2)cc1OC	-6%	-11%	i	2%	?	5%
Cc1ccc(S(=O)(=O)Nc2cccc(C(=O)NCC(c3ccco3)N3CCCCC3)c2)cc1F (stereo not given)	-12%	21µM*	?	-37%	?	-24%
OC[C@@H]1CN(Cc2ccc(-c3ccccc3)cc2)C[C@H](n2cnc3c(NCc4ccncc4)ncnc32)O1	0%	3.3µM*	?	-23%	2.9µM*	?
Clc1ccccc1-c1nnc2sc(C3COc4ccccc4O3)nn12 (stereo not given)	8%	-23%	i	-15%	?	-14%
CCCn1c(N)c(N(CCOC)C(=O)COC(=O)COc2c(C)cc(C)cc2C)c(=O)[nH]c1=O	·	-29%	i	-8%	-9%	-1%
COc1ccc(NC(=O)COc2ccccc2C)cc1S(=O)(=O)N1CCCCC1	5%	8.2µM*	i	23%	?	?
CC(C)NC(=O)CSc1nc2ccccc2nc1N1CCCCC1	4%	?	i	-2%	?	-4%
Cc1nn(C)cc1CN1CCCC(C(=O)c2ccc(-c3ccccc3)cc2)C1 (stereo not given)	-14%[11.3 µM]	21µM*	i	-46%	?	-8%
CCOC(=O)c1c(C)c(-c2ccccc2)n(CC(=O)Nc2ccc(OCC)cc2)c1C	6%	-29%	i	14%	-3%	-1%
Cc1cc(OC(=O)N2CCOCC2)cc(C)c1Cl	0%	-23%	i	-10%	-10%	9%
COc1ccc(NC(=O)c2c(NCc3sccc3C)sc3c2CCCC3)c(OC)c1	?	13µM*	?	-13%	21µM*	?
O=c1[nH]c2ccccc2nc1/C=C/c1ccc(Cl)cc1	-9%	23µM*	·	-15%	13µM*	5%
O=C(CN1C(=O)NC2(CCCCCC2)C1=O)Nc1ccc2c(c1)CCC2	?	12µM*	?	-19%	?	-10%
COc1ccc(Cn2cc(CN3CC(N4CCN(Cc5ccccc5F)CC4)CS3(=O)=O)nn2)cc1 (stereo not given)	-4%	21µM*	i	·	?	·
